# Data published in PubChem BioAssay AID504333 (National Center for Advancing Translational Sciences (NCATS), 2011).
# Out of some 360,000 compounds screened, about 16,000 (4.4%) were called active. Entries that show only a call come without a potency. Another 9% or so got no clear call; they are omitted. Calls follow the shape of the dose curve; as a rule, active = well fitted inhibition curve with a large enough effect; inconclusive = small, poorly fitted or top-dose-only effect; inactive = no such curve, though single readings can be large or run the other way. For the sample, actives were picked, then their nearest neighbours and some compounds at random.
# Target: Bromodomain adjacent to zinc finger domain protein 2B (Homo sapiens) (UniProt Q9UIF8)
# Sequence (Q9UIF8 whole entry, looked up, the tested form may be a part): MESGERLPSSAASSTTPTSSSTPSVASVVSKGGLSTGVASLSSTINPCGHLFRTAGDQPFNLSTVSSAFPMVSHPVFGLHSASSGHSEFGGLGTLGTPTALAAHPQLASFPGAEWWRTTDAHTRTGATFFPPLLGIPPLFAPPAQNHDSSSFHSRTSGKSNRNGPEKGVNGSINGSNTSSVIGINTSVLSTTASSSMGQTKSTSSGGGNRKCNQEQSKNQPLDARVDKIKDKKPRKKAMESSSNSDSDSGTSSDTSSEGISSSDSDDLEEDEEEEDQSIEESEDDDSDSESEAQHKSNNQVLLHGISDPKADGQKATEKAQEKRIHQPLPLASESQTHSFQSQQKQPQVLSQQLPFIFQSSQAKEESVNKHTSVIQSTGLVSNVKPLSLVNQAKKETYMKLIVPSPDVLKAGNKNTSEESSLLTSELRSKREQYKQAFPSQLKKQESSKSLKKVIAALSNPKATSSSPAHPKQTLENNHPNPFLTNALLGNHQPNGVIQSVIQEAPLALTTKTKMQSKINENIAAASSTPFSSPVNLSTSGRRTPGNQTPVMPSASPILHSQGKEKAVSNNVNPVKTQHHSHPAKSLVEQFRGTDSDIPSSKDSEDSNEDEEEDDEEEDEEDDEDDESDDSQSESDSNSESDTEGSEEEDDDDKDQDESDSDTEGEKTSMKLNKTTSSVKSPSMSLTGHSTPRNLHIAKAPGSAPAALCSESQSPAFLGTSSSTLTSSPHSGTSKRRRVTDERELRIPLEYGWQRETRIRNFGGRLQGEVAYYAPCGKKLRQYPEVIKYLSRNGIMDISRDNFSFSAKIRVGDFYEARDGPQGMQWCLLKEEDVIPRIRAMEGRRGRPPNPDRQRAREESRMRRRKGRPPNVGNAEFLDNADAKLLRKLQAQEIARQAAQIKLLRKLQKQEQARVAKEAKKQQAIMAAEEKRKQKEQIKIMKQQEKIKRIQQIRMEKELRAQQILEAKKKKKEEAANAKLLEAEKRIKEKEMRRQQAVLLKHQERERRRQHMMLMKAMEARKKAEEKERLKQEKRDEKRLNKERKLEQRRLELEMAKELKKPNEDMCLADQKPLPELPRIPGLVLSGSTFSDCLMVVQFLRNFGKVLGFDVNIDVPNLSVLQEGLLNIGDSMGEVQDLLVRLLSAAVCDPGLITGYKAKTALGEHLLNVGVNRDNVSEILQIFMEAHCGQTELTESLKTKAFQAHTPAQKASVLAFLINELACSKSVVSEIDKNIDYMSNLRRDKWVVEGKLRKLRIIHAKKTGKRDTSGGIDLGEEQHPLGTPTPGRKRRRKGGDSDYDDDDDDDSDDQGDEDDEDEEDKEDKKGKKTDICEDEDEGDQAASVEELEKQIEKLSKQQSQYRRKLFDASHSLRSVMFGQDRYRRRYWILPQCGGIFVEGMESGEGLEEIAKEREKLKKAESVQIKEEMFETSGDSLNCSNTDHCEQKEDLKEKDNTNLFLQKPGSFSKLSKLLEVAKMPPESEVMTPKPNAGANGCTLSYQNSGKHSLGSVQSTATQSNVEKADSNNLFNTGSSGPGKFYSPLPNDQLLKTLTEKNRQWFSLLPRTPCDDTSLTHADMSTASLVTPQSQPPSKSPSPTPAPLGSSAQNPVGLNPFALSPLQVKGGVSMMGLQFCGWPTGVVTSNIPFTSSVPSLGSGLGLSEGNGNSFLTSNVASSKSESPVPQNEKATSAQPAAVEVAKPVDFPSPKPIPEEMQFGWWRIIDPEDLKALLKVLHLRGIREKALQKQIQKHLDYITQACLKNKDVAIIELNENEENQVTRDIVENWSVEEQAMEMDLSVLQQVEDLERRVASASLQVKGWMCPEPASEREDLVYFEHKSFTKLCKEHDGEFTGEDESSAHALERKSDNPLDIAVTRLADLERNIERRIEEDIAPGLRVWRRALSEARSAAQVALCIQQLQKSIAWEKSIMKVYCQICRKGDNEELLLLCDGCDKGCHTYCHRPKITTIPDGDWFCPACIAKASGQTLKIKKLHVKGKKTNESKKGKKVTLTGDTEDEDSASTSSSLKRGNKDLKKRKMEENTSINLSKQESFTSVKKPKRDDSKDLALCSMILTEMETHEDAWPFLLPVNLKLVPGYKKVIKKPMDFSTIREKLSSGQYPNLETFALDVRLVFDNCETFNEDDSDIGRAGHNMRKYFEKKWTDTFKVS
# Experiment: qHTS Assay for Inhibitors of BAZ2B; also: nearly all actives have a fitted effect of over 60% in size
# Conditions: AlphaScreen BAZ2B-H3K14Ac peptide displacement; series mostly up to 114 µM
# Summary of the method: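 Protein-peptide AlphaScreen: BAZ2B 50 nM, b-H3K14Ac 50 nM, 1x PBS pH 7.4 + 0.01% Tween-20. Preincubation 30 min RT; cpd 30 min RT (top 110 uM); beads 20 min RT, light-protected.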
# Potency is read from the fitted curve at half-maximal effect.
row,SMILES,Potency
1,CCN1CCN(c2ncnc3c2cnn3-c2ccc(C)c(C)c2)CC1,inactive
2,COc1ccc(-c2oc3ncn(Cc4ccco4)c(=N)c3c2-c2ccc(OC)cc2)cc1,28.2 µM (active)
3,Cc1nnc(SCC(=O)NCc2ccccc2Cl)c2nn(-c3ccccc3)c(C)c12,inactive
4,CC(C)c1ccc(OCC(=O)N(Cc2ccc(N(C)C)cc2)C2CCS(=O)(=O)C2)cc1 (configuration not stated),28.2 µM (active)
5,COc1ccc(CNc2nc(-c3ccc(Cl)cc3)cc(C(F)(F)F)n2)cc1,inactive
6,COc1cccc2sc(NNC(=O)c3nc4ccccc4s3)nc12,35.5 µM (active)
7,CCOC(=O)c1ccc(CN(Cc2ccccc2)S(=O)(=O)c2ccc(Cl)cc2)cc1,inactive
8,Fc1ccc(-c2nn(-c3ccccc3Cl)c3c2cnc2ccccc23)cc1,inactive
9,Cc1cc2c(cc3c(SCc4nc(-c5ccccc5)oc4C)nnc(C)n32)o1,inactive
10,COc1ccccc1C1=Nc2cccc3cccc(c23)N1,39.8 µM (active)
11,COCCN(Cc1ccco1)C(=O)Cn1ncc2c([nH]c3ccccc32)c1=O,inactive
12,O=C(CSc1nccn1Cc1ccc(Cl)cc1)NCc1ccccc1,inactive
13,OC(c1nnc(-c2ccccc2)o1)c1cccs1 (configuration not stated),inactive
14,c1ccc(C2=Nc3cccc4cccc(c34)N2)cc1,inactive
15,COc1ccc(Br)cc1/C=N/NC(=O)c1cccc(S(=O)(=O)N2CCOCC2)c1,inactive
16,CCCCN(CC)CCCNC(=O)c1nn(C)c2c1CSc1ccccc1-2,inactive
17,Cc1ccc(NC(=O)CN2c3ccccc3S(=O)(=O)c3ccccc32)cc1F,inactive
18,CN1C(=O)c2ccccc2Sc2ccc(NC(=O)Cc3ccc(Cl)cc3)cc21,inactive
19,O=[N+]([O-])c1cc(Br)c(O)c(/C=N/Nc2nc3ccccc3s2)c1,35.5 µM (active)
20,COc1cc(NC(=O)c2cc3ccc4cccnc4c3[nH]2)cc(OC)c1OC,inactive
21,COc1ccc(-c2c3c(=O)n(C)c(=O)n(C)c3c3c(C)nc4ccccc4n23)cc1,inactive
22,CC1CCCN(c2nc3c(S(=O)(=O)c4ccc(C(C)C)cc4)nnn3c3ccsc23)C1 (configuration not stated),inactive
23,COc1ccccc1N1CCN(c2ccc([N+](=O)[O-])nc2)CC1,inactive
24,CC(C)c1ccc(C2C(C(=O)c3ccco3)=C(O)C(=O)N2CC2CCCO2)cc1 (configuration not stated),inactive
25,COc1ccc(Cl)cc1NC(=O)CCS(=O)(=O)c1ccc(Br)cc1,8.91 µM (active)

row,SMILES,Potency
1,Cc1cccc(N2CCN(C(=O)Cn3ncc4c5ccccc5n(C)c4c3=O)CC2C)c1 (configuration not stated),inactive
2,Cc1oc2ncnc(N3CCOCC3)c2c1C(=O)NCCc1ccccc1,inactive
3,COc1ccc(C(=O)/C=C/c2ccc(-c3ccccc3)cc2)cc1CSCC(=O)O,inactive
4,Cc1ccc(NC(=O)NC(C)c2c(-n3cccc3)sc(C)c2C)c(C)c1 (configuration not stated),inactive
5,CC1CCN(c2ccc([N+](=O)[O-])cc2C(N)=O)CC1,inactive
6,COc1cc(OC)cc(C(=O)NCCSCc2ccco2)c1,inactive
7,COc1ccc(NCc2nnc(SCc3ccccc3)n2-c2ccc(OC)cc2)cc1,50.1 µM (active)
8,CC(=O)n1c(C=Nc2ccccc2)c(O)c2ccccc21,inactive
9,Cc1ccc(C)c(N2CCN(c3ccc4cc(S(=O)(=O)N5CCC(C)CC5)ccc4n3)CC2)c1,inactive
10,CCOC(=O)c1ccc(NC(=O)Cn2c(=O)n(-c3ccc(C)cc3)c(=O)c3c2cnn3C)cc1,inactive
11,CCOC(=O)c1c(NC(=S)NC)sc2c1CCCC2,inactive
12,CCOC(=O)c1c(NC(=O)/C(C#N)=C/c2ccccc2)sc2c1CCC2,inactive
13,Cc1ccc(Nc2nnc(-c3ccc(C)c(S(=O)(=O)N4CCCCC4)c3)c3ccccc23)cc1,inactive
14,O=C(NC1CC(=O)N(c2ccc(F)cc2)C1)C1CCCCC1 (configuration not stated),inactive
15,Cc1ccc(F)cc1NC(=O)CCSc1nc(-c2ccco2)cc(C(F)(F)F)n1,inactive
16,CCOc1ccc(N(CC)S(=O)(=O)N2CCCC(C(=O)NCc3ccc(Cl)cc3)C2)cc1 (configuration not stated),inactive
17,O=C(NCCCO)C(=O)Nc1c2c(nn1-c1ccccc1)CSC2,inactive
18,Cc1cc(C)cc(NC(=O)CSc2oc(-c3ccccc3)nc2S(=O)(=O)c2ccc(Cl)cc2)c1,inactive
19,COCCNC(=O)Nc1ccc2nc(-c3ccco3)c(-c3ccco3)nc2c1,5.62 µM (active)
20,CSc1nc2ccc(S(=O)(=O)N3CCc4ccccc43)cc2s1,inactive
21,Cc1cc(C)c(NC(=O)CN2C(=O)c3cccnc3Oc3ccc(Cl)cc32)c(C)c1,inactive
22,COc1ccccc1NC(=O)CN(c1ccccc1OC)S(=O)(=O)c1ccccc1,inactive
23,COc1ccc(-c2nc3n(c2Br)CCC3)cc1,50.1 µM (active)
24,Cc1ccc(NC(=O)CN2C(=O)C(c3ccc(F)cc3)=NC23CCCCCC3)c(C)c1,inactive
25,Cc1ccc(NC(=O)C2CCN(S(=O)(=O)c3cc(-c4noc(C)n4)ccc3C)CC2)c(C)c1,inactive

row,SMILES,Potency
1,CCN(CC)CCC(c1cc(OC)c(OC)c(OC)c1)c1c(OC)cc(OC)c2c(-c3ccccc3)cc(=O)oc12 (configuration not stated),inactive
2,O=C(COc1ccc(Cl)cc1Cl)N/N=C/c1ccccn1,inactive
3,COc1ccc(-c2cc(C(=O)NC(Cc3c[nH]c4ccccc34)C(=O)O)c(C)o2)cc1OC (configuration not stated),50.1 µM (active)
4,CC(=O)c1ccc(NC(c2ccc(F)cc2)c2nnc(-c3ccccc3)o2)cc1 (configuration not stated),inactive
5,COc1cc2c(cc1OC)C(c1ccccc1Br)NC(=O)C2 (configuration not stated),inactive
6,COc1ccccc1CNc1ccc(-c2nc(-c3ccccc3C)no2)cc1[N+](=O)[O-],inactive
7,Brc1ccccc1C1N=C(c2ccccc2)NO1 (configuration not stated),inactive
8,O=C(CSc1oc(-c2ccco2)nc1S(=O)(=O)c1ccccc1)c1ccc(Cl)cc1,inactive
9,COc1cc(/C=C2/C(=O)NN(c3ccc(F)cc3)C2=O)cc([N+](=O)[O-])c1O,39.8 µM (active)
10,COc1ccc(-c2nn(-c3ccccc3)cc2CN2CCCO2)c(F)c1,inactive
11,COc1ccc(CCC(=O)NCc2ccc3c(c2)CCN3C(=O)c2ccc(F)cc2)cc1,inactive
12,CCC1CN(S(=O)(=O)c2cc(-c3cc(C)no3)ccc2C)c2cc(C)ccc2O1 (configuration not stated),inactive
13,COc1ccc(CCNC(=O)C(=O)NCC(c2ccco2)S(=O)(=O)c2cccs2)cc1OC (configuration not stated),inactive
14,Cc1cccc(CCNC(=O)c2ccc3c(c2)nc2n3CCC(C)C2)c1 (configuration not stated),inactive
15,C#CCN(N(C)c1ncc(C(F)(F)F)cc1Cl)S(=O)(=O)c1ccc2ccccc2c1,inactive
16,Cn1nnnc1SCCCNCc1cccc(OCc2ccc(Cl)cc2)c1,inactive
17,Cc1nnc(N/N=C/c2ccccn2)[nH]c1=O,39.8 µM (active)
18,CCc1ccccc1NC(=O)c1sc2nc3c(cc2c1N)CN(Cc1ccccc1)CC3,inactive
19,COC(=O)Cc1ccc(NC(=S)NCc2ccco2)cc1,inactive
20,COc1ccccc1CNc1nccn(-c2ccc(F)cc2)c1=O,inactive
21,CC(C)(C)c1ccc(OCC(=O)N2CCC(c3nc4ccccc4s3)CC2)cc1,inactive
22,O=C(CSc1nc(Nc2ccc(F)c(F)c2)c2ccccc2n1)c1ccc(Cl)cc1,inactive
23,Cc1ccc(S(=O)(=O)C(C#N)c2nc3ccccc3nc2N2CCCC2)cc1C (configuration not stated),79.4 µM (active)
24,CSc1nc(-c2ccco2)nn1C(=O)CCc1ccccc1,inactive
25,O=C(Nn1cc(C(=O)N2CCN(c3ccccc3F)CC2)c2ccccc2c1=O)c1cnccn1,28.2 µM (active)

row,SMILES,Potency
1,O=C(CCS(=O)(=O)c1ccc(Br)cc1)NCCc1ccc(Cl)cc1,50.1 µM (active)
2,Cc1nc(SCCOc2ccc(Cl)cc2)[nH]c(=O)c1Cc1ccccc1,inactive
3,COc1ccc(Cl)cc1NC(=O)CSc1nc(-c2cccs2)cc(C(F)(F)F)n1,inactive
4,CCN(CCCNC(=O)c1ccc2c(c1)NC(=O)CN2C)c1cccc(C)c1,50.1 µM (active)
5,COc1ccc(-n2c(SCC(=O)Nc3ccc(Cl)c(C)c3)nc3n[nH]c(C)c3c2=N)cc1,inactive
6,COc1cc(OC)c(C(=O)Nc2ccc(N(C)C)cc2)cc1OC,50.1 µM (active)
7,CN1C(=O)C(CC(N)=O)N(NC(=O)c2ccc(Cl)cc2)C1=S (configuration not stated),inactive
8,Cc1ccc(OCC(=O)Nc2ccc(Cl)c(-c3nc4ccccc4[nH]3)c2)cc1C,inactive
9,Cc1ccccc1NC(=O)Cn1c(=O)n(CCc2ccccc2)c(=O)c2ccccc21,inactive
10,CCOc1ccc(CNC(=O)c2ccc3c(c2)nnn3C2CCCC2)cc1,inactive
11,O=C(Nc1ncc([N+](=O)[O-])s1)C1COc2ccccc2O1 (configuration not stated),inactive
12,O=S(=O)(c1ccc(F)cc1)N1CCN(Cc2ccccc2C(F)(F)F)CC1,28.2 µM (active)
13,CCC(CC)c1nnc(NC(=O)C2=COCCO2)s1,inactive
14,COc1ccc(CCNc2ncnc3onc(-c4ccc(Cl)cc4)c23)c(OC)c1,inactive
15,O=C(O)C1CCN(c2ccc([N+](=O)[O-])cc2[N+](=O)[O-])CC1,56.2 µM (active)
16,CCC(CC)c1nn2cc(-c3ccccc3)nc2s1,inactive
17,Cc1cc(C)cc(OC(C)C(=O)Nc2nc3c(s2)CCCC3)c1 (configuration not stated),inactive
18,COc1ccccc1N1CCN(c2ncnc3onc(-c4ccc(F)cc4)c23)CC1,inactive
19,Cc1ccc(Cl)cc1NC(=O)CCC(=O)N1CC(C)Sc2ccccc21 (configuration not stated),inactive
20,COc1ccc(C(=O)CCc2ccccc2O)c(OC)c1,inactive
21,CCOc1ccc(OCC)c(NC(=O)c2cc(C)nc3c2c(C)nn3-c2cccc(Cl)c2C)c1,inactive
22,O=C(NCCc1ccccc1)c1ccc2c(c1)N(Cc1ccccc1)C(=O)c1ccccc1S2(=O)=O,inactive
